Experimental data taken from PubChem BioAssay AID1159580 (chemical genetic matrix, 2015).
Where “and” joins values, the source holds several entries; their conditions need not be identical. Equal values may be shown once. About 2,000 (36%) of roughly 5,500 compounds were called active. Inconclusive results (about 18%) are left out. Rule as the data show it: active = normalized growth mostly below about 0.91 (no sharp cut-off); inconclusive = no clear call, values can overlap the other calls; inactive = mostly above about 0.92. The list shows a part of the results.

Assay: chemical genetic growth profiling, strain panel (AID 1159580);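 also: tested at 20 µM; growth read once vehicle control cultures reached saturation at 30 °C; 1 = growth at the plate median or of vehicle wells; lower values mean less growth of the strain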
Conditions: S. cerevisiae deletion strains, growth OD

Measured: normalized growth

COc1cc(-c2coc3cc(O[C@@H]4O[C@H](CO)[C@@H](O)[C@H](O)[C@H]4O)c(OC)c(O)c3c2=O)cc(O)c1OC
inactive: locus YAL021C, strain ccr4, stronger effect = lower value 1.01 | locus YAL026C, strain drs2, stronger effect = lower value 1.01 | locus YAL030W, strain snc1, stronger effect = lower value 0.988 | locus YBL061C, strain skt5, stronger effect = lower value 0.997 | locus YBR009C, strain hhf1, stronger effect = lower value 0.986 | locus YBR021W, strain FUR4, stronger effect = lower value 1.02 | locus YBR023C, strain chs3, stronger effect = lower value 0.989 | locus YBR171W, strain sec66, stronger effect = lower value 0.99 | locus YBR229C, strain ROT2, stronger effect = lower value 0.994 | locus YBR231C, strain swc5, stronger effect = lower value 0.983 | locus YBR279W, strain paf1, stronger effect = lower value 1 | locus YCL011C, strain gbp2, stronger effect = lower value 0.999 | locus YCL016C, strain dcc1, stronger effect = lower value 0.996 | locus YCL029C, strain bik1, stronger effect = lower value 1.01 | locus YCL061C, strain MRC1, stronger effect = lower value 0.994 | locus YCL069W, strain vba3, stronger effect = lower value 1.01 | locus YCR088W, strain abp1, stronger effect = lower value 0.997 | locus YDL005C, strain med2, stronger effect = lower value 0.98 | locus YDL035C, strain GPR1, stronger effect = lower value 1.04 | locus YDL040C, strain nat1, stronger effect = lower value 0.994 | locus YDL074C, strain BRE1, stronger effect = lower value 1.08 | locus YDL101C, strain DUN1, stronger effect = lower value 0.987 | locus YDL185W, strain tfp1, stronger effect = lower value 0.997 | locus YDL192W, strain arf1, stronger effect = lower value 1.02 | locus YDR001C, strain nth1, stronger effect = lower value 1.01 | locus YDR069C, strain doa4, stronger effect = lower value 0.986 | locus YDR101C, strain arx1, stronger effect = lower value 1.03 | locus YDR137W, strain rgp1, stronger effect = lower value 1.02 | locus YDR150W, strain NUM1, stronger effect = lower value 1.02 | locus YDR159W, strain sac3, stronger effect = lower value 0.973 | locus YDR162C, strain NBP2, stronger effect = lower value 1.03 | locus YDR195W, strain ref2 0.939 | locus YDR297W, strain sur2, stronger effect = lower value 1.01 | locus YDR318W, strain mcm21, stronger effect = lower value 1.02 | locus YDR334W, strain swr1, stronger effect = lower value 0.997 | locus YDR335W, strain msn5, stronger effect = lower value 1 | locus YDR388W, stronger effect = lower value 1 | locus YDR392W, strain spt3, stronger effect = lower value 0.874 | locus YDR502C, strain sam2, stronger effect = lower value 1 | locus YEL003W, strain gim4, stronger effect = lower value 0.982 | locus YEL037C, strain rad23, stronger effect = lower value 1.01 | locus YEL061C, strain CIN8 (second series), stronger effect = lower value 1 | locus YEL061C, strain CIN8, stronger effect = lower value 1 | locus YER015W, strain faa2, stronger effect = lower value 1 | locus YER016W, strain bim1, stronger effect = lower value 0.996 | locus YER110C, stronger effect = lower value 0.996 | locus YER111C, strain swi4, stronger effect = lower value 1 | locus YER155C, strain BEM2 (second series), stronger effect = lower value 0.928 | locus YER155C, strain BEM2, stronger effect = lower value 0.991 | locus YER167W, strain BCK2, stronger effect = lower value 0.993 | locus YFR010W, strain ubp6, stronger effect = lower value 0.999 | locus YGL078C, strain dbp3, stronger effect = lower value 0.988 | locus YGL086W, strain mad1, stronger effect = lower value 1 | locus YGL167C, strain pmr1, stronger effect = lower value 0.996 | locus YGL173C, strain kem1, stronger effect = lower value 1 | locus YGL227W, strain vid30, stronger effect = lower value 0.995 | locus YGL240W, strain doc1, stronger effect = lower value 0.961 | locus YGL248W, strain PDE1, stronger effect = lower value 0.982 | locus YGL253W, strain hxk2, stronger effect = lower value 1.02 | locus YGR135W, strain pre9, stronger effect = lower value 0.97 | locus YGR252W, strain gcn5, stronger effect = lower value 0.997 | locus YHR013C, strain ard1, stronger effect = lower value 0.979 | locus YHR027C, strain rpn1, stronger effect = lower value 0.995 | locus YHR030C, strain SLT2, stronger effect = lower value 1.01 | locus YHR079C, strain IRE1 (second series), stronger effect = lower value 1 | locus YHR079C, strain IRE1, stronger effect = lower value 1.01 | locus YHR094C, strain hxt1, stronger effect = lower value 0.993 | locus YHR129C, strain ARP1, stronger effect = lower value 0.999 | locus YHR142W, strain chs7, stronger effect = lower value 1.02 | locus YHR200W, strain rpn10, stronger effect = lower value 1 | locus YIL066C, strain RNR3, stronger effect = lower value 1 | locus YIL073C, strain SPO22, stronger effect = lower value 1.05 | locus YIL125W, strain kgd1, stronger effect = lower value 0.997 | locus YIR030C, strain dcg1, stronger effect = lower value 0.994 | locus YJL092W, strain hpr5, stronger effect = lower value 1 | locus YJL095W, strain BCK1 (second series), stronger effect = lower value 1 | locus YJL095W, strain BCK1, stronger effect = lower value 1.02 and 1.01 | locus YJL115W, strain asf1, stronger effect = lower value 0.993 | locus YJL129C, strain trk1, stronger effect = lower value 1 | locus YJL134W, strain LCB3, stronger effect = lower value 0.992 | locus YJL154C, strain vps35, stronger effect = lower value 0.997 | locus YJL164C, strain tpk1, stronger effect = lower value 1 | locus YJL166W, strain qcr8, stronger effect = lower value 0.991 | locus YJL168C, strain set2, stronger effect = lower value 0.995 | locus YJL187C, strain SWE1 (second series), stronger effect = lower value 0.991 | locus YJR043C, strain POL32, stronger effect = lower value 1.05
